Measurements taken from PubChem BioAssay (EPA / NIEHS).
“And” between values parts separate entries of the source, which are not always exact repeats. Equal entries are not always repeated. Records with an inconclusive call do not appear. Where a structure was tested more than once in an assay, its records may differ in their call. The source made the active and inactive calls. How the source made its calls: active means hit-call score of the fitted dose curve at least 0.9, where 1 is the maximum; inconclusive means response in the unintended direction; inactive means score below 0.9.

Read-out: xenobiotic metabolism (CYP1A2), CYP1A2 (gene 1544)
Test: CLD_CYP1A2_48hr: CellzDirect (CLD) Gene Expression Assay for xenobiotic metabolism (CYP1A2) at 48 hours (AID 2283703)
Experimental: CLD_48hr is a cell-based, multiplexed-readout assay that uses hepatocyte, a human liver primary cell, with measurements taken at 48 hours after chemical dosing in a 96-well plate.CLD_CYP1A2_48hr is one of 16 assay component(s) measured or calculated from the CLD_48hr assay. It is designed to make measurements of mRNA induction, a form of inducible reporter, as detected with chemiluminescence signals by Quantitative Nuclease Protection Assay (qNPA) technology.Data from the assay component CLD_CYP1A2_48hr was analyzed at the endpoint, CLD_CYP1A2_48hr, in the positive analysis fitting direction relative to DMSO as the negative control and baseline of activity. Using a type of inducible reporter, gain-of-signal activity can be used to understand changes in the reporter gene as they relate to the gene CYP1A2. Furthermore, this assay endpoint can be referred to as a primary readout. To generalize the intended target to other relatable targets, this assay endpoint is annotated to the cyp intended target family, where subfamily is xenobiotic metabolism.
Human hepatocyte cultures were treated daily for two consecutive days with fresh dosing solutions containing appropriate concentrations of the 320 ToxCast chemicals (chemical identities were blinded to CellzDirect and other ToxCast collaborators), vehicle control (0.2% DMSO), and positive control inducers as summarized in Table 1. Due to the large number of treatment groups and chemicals examined, the ToxCast chemicals were divided into two groups (spanning two independent cultures of hepatocytes from separate donor preparations (Hu778: ToxCast plates 1 and 2; Hu776: ToxCast plates 3 and 4). Each preparation of human hepatocyte cultures was treated with respective vehicle control, medium only control, set of six positive controls/reference chemicals for the five hepatic receptor pathways, and a subset of eight of the ToxCast chemicals (indoxacarb, pyrithiobac-sodium, norflurazon, cyhalofop-butyl, methomyl, thiram, acetochlor, and propiconazole). These replicate data, coupled with internal replicates designed within the blinded ToxCast chemical library, provided additional data to evaluate interindividual differences between hepatocyte preparations and their potential impact on chemical profiles.Cell morphology and integrity were evaluated using phase-contrast microscopy as an indicator of hepatocyte cell health (Tyson & Green, 1987). Cultures for each treatment group (i.e., media, vehicle [0.2% DMSO], positive control inducers [multiple concentrations], and the ToxCast chemicals [multiple concentrations]) were observed and cell morphology was assessed relative to vehicle control cultures at each harvest time point (0, 6, 24, or 48 h). […] Images were evaluated at the conclusion of the study to assess changes in cell integrity and account for the effects of chemical exposure on uncharacteristic changes in concentration-dependent gene expression profiles. The results from these determinations of apparent cytotoxicity were annotated (yes/no) alongside the corresponding qNPA data for reference.At the conclusion of each treatment period, hepatocyte cultures (96-well) were washed with 1 volume of HBSS, lysed by addition of 25 ul ArrayPlate lysis buffer (HTG, Tucson, AZ), and 70 ul/well of Denaturation Oil, denatured by incubation at 95C for 10 min, and frozen at approximately -70C until analysis by nuclease protection assay (qNPA) (Roberts et al., 2007). For qNPA analysis, cell lysates were thawed at 50C for approximately 30 min, qNPA probes were added, and samples were incubated at 95C for 10 min to begin the detection process by denaturing the target RNA, dissociating the duplexes and secondary structure hybridization. At the conclusion of the hybridization period, S1 nuclease reagent was added to each sample to digest all nonprotected nucleotides at 50C for 60-90 min. […]

SMILES	AC50	outcome
COC(=O)C(C)Oc1ccc(Oc2ccc(Cl)cc2Cl)cc1 (stereo not given)	20 µM (active) and 12.1 µM (active)	inactive
COP(=S)(OC)Oc1nc(Cl)c(Cl)cc1Cl	5.26 µM (active)	–
CC1COC(Cn2cncn2)(c2ccc(Oc3ccc(Cl)cc3)cc2Cl)O1 (stereo not given)	0.397 µM (active)	–
CCOP(=S)(OCC)SCn1c(=O)oc2cc(Cl)ccc21	3.96 µM (active)	–
COC(=O)c1ccccc1C(=O)OC	–	inactive
COc1nc(C)nc(NC(=O)NS(=O)(=O)c2ccccc2CCC(F)(F)F)n1	8.01 µM (active)	inactive
CCON=C(CC)C1=C(O)CC(c2c(C)cc(C)cc2C)CC1=O (stereo not given)	–	inactive
COP(N)(=O)SC (stereo not given)	–	inactive
CCCCNC(=O)n1c(NC(=O)OC)nc2ccccc21	6.67 µM (active)	–
CCCC1COC(Cn2cncn2)(c2ccc(Cl)cc2Cl)O1 (stereo not given)	5.36 µM (active)	–
COC(=O)N(OC)c1ccccc1COc1ccn(-c2ccc(Cl)cc2)n1	0.54 µM (active)	–
CC(Oc1ccc(Cl)cc1Cl)C(=O)O (stereo not given)	–	inactive
O=C(Nc1ccccc1)Nc1ccnc(Cl)c1	7.3 µM (active)	–
C#CCOS(=O)OC1CCCCC1Oc1ccc(C(C)(C)C)cc1 (stereo not given)	3.47 µM (active)	–
CS/C(C)=N/OC(=O)N(C)SN(C)C(=O)O/N=C(\C)SC	–	inactive
CCCCOC(=O)c1ccccc1C(=O)OCCCC	10.6 µM (active) and 11.1 µM (active)	–
C=CCC1=C(C)[C@@H](OC(=O)[C@@H]2[C@@H](C=C(C)C)C2(C)C)CC1=O	–	inactive
O=C(O)COc1nc(Cl)c(Cl)cc1Cl	–	inactive
Fc1ccc(Oc2ccnc3cc(Cl)cc(Cl)c23)cc1	3.98 µM (active)	–

SMILES	AC50	outcome
CNC(=S)S	20 µM (active)	–
COC(=O)C=C(C)OP(=O)(OC)OC	–	inactive
CCOc1cc(Oc2ccc(C(F)(F)F)cc2Cl)ccc1[N+](=O)[O-]	0.845 µM (active)	–
COc1cnc(OC)n2nc(NS(=O)(=O)c3c(OCC(F)F)cccc3C(F)(F)F)nc12	–	inactive
CCNc1nc(Cl)nc(NCC)n1	8.97 µM (active)	–
CC(C)C1(C)N=C(c2nc3ccccc3cc2C(=O)O)NC1=O (stereo not given)	–	inactive
C=CCC1=C(C)C(OC(=O)C2C(C=C(C)C)C2(C)C)CC1=O (stereo not given)	–	inactive
CON(C)C(=O)Nc1ccc(Cl)c(Cl)c1	1.27 µM (active)	–
CCNc1nc(Cl)nc(NC(C)C)n1	10.2 µM (active)	–
CCCCC(CC)COC(=O)c1ccccc1C(=O)OCC(CC)CCCC (stereo not given)	–	inactive
CC(C)(C)c1ccc(CSc2cnn(C(C)(C)C)c(=O)c2Cl)cc1	–	inactive
CCCN(CCC)c1c([N+](=O)[O-])cc(S(N)(=O)=O)cc1[N+](=O)[O-]	–	inactive
CN(C)C(=S)SSC(=S)N(C)C	34 µM (active)	–
CC(C)Oc1cc(-n2nc(C(C)(C)C)oc2=O)c(Cl)cc1Cl	6.1 µM (active)	–
Cc1ccc(-c2c(Cl)nc(C#N)n2S(=O)(=O)N(C)C)cc1	–	inactive
C=CC1(C)OC(=O)N(c2cc(Cl)cc(Cl)c2)C1=O (stereo not given)	0.966 µM (active)	–
Oc1ccccc1-c1ccccc1	9.96 µM (active)	–
CCOC(=O)CC(SP(=S)(OC)OC)C(=O)OCC (stereo not given)	5.39 µM (active)	–
CC1=C(C(=O)Nc2ccccc2)SCCO1	31.1 µM (active)	–
